Out of some 5,500 compounds screened, about 2,000 (36%) were called active. Roughly 18% stayed inconclusive and do not appear here. This is one part of the list. Values without a mark were called inactive. Cut-off read from the data, not from the text of the source: active = normalized growth mostly below about 0.91 (no sharp cut-off); inconclusive = no clear call, values can overlap the other calls; inactive = mostly above about 0.92.
Assay: chemical genetic growth profiling, strain panel (AID 1159580);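 note: tested at 20 µM; growth read once vehicle control cultures reached saturation at 30 °C; 1 = growth at the plate median or of vehicle wells; lower values mean less growth of the strain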
Conditions: S. cerevisiae deletion strains, growth OD
[1] = locus YAL013W, strain DEP1, hits give low values
[2] = locus YGR078C, strain PAC10, hits give low values
[3] = locus YMR263W, strain SAP30, hits give low values
[4] = locus YMR307W, strain GAS1, hits give low values
[5] = locus YNL128W, strain TEP1, hits give low values
[6] = locus YNL153C, strain GIM3, hits give low values
[7] = locus YPL055C, strain LGE1, hits give low values
[8] = locus YBR229C, strain ROT2, hits give low values
[9] = locus YDL101C, strain DUN1, hits give low values
[10] = locus YDR150W, strain NUM1, hits give low values
[11] = locus YEL061C, strain CIN8, hits give low values
[12] = locus YGR229C, strain SMI1, hits give low values
[13] = locus YHR030C, strain SLT2, hits give low values
[14] = locus YHR087W, strain rtc3, hits give low values
[15] = locus YJR043C, strain POL32, hits give low values
[16] = locus YJR075W, strain HOC1, hits give low values
[17] = locus YLR039C, strain RIC1, hits give low values
[18] = locus YLR058C, strain SHM2 (second series), hits give low values
[19] = locus YLR085C, strain ARP6, hits give low values
[20] = locus YLR262C, strain YPT6, hits give low values
[21] = locus YML094W, strain GIM5, hits give low values
[22] = locus YMR219W, strain ESC1, hits give low values
[23] = locus YNL298W, strain CLA4 (second series), hits give low values
[24] = locus YNL322C, strain KRE1, hits give low values
[25] = locus YNR030W, strain Alg12, hits give low values
[26] = locus YPL241C, strain CIN2, hits give low values
[27] = locus YPR135W, strain CTF4, hits give low values

SMILES: Nc1ncnc2c1ncn2[C@@H]1O[C@H](C(=O)NC2CC2)[C@H](O)C1O (some centres undefined)
- normalized growth [1]: 1
- normalized growth (locus YAL040C, strain CLN3, hits give low values): 0.986
- normalized growth (locus YCL061C, strain MRC1 (second series), hits give low values): 1
- normalized growth (locus YER002W, strain NOP16, hits give low values): 1
- normalized growth [2]: 1.01
- normalized growth [3]: 0.986
- normalized growth [4]: 1.04
- normalized growth [5]: 0.998
- normalized growth [6]: 1.03
- normalized growth (locus YNL175C, strain NOP13, hits give low values): 1
- normalized growth (locus YNL197C, strain WHI3, hits give low values): 0.986
- normalized growth (locus YNL224C, strain SQS1, hits give low values): 1.01
- normalized growth (locus YOR083W, strain WHI5 (second series), hits give low values): 1.01
- normalized growth [7]: 1

SMILES: O=[N+]([O-])c1ccc(-c2nn[nH]n2)cc1
- normalized growth [1]: 0.992
- normalized growth [8]: 0.987
- normalized growth [9]: 0.988
- normalized growth [10]: 1.01
- normalized growth [11]: 1.01
- normalized growth [2]: 0.989
- normalized growth [12]: 0.987
- normalized growth [13]: 0.955
- normalized growth [14]: 0.993
- normalized growth [15]: 1.01
- normalized growth [16]: 0.992
- normalized growth (locus YKL190W, strain CNB1, hits give low values): 0.975
- normalized growth [17]: 0.968
- normalized growth [18]: 0.984
- normalized growth [19]: 1.04
- normalized growth [20]: 0.871
- normalized growth [21]: 1.04
- normalized growth [22]: 0.994
- normalized growth [3]: 1.01
- normalized growth [4]: 1.11
- normalized growth [5]: 0.971
- normalized growth [6]: 0.995
- normalized growth [23]: 0.965
- normalized growth [24]: 0.99
- normalized growth [25]: 0.98
- normalized growth [7]: 0.993
- normalized growth [26]: 0.999
- normalized growth [27]: 0.967

SMILES: COC(=O)CSCCc1nc(-c2ccc([N+](=O)[O-])cc2)cs1
- normalized growth [1]: 1
- normalized growth [8]: 0.972
- normalized growth (locus YCL061C, strain MRC1, hits give low values): 0.97
- normalized growth [9]: 0.967
- normalized growth (locus YDL134C, strain PPH21, hits give low values): 0.976
- normalized growth [10]: 0.991
- normalized growth [11]: 0.986
- normalized growth [2]: 0.978
- normalized growth [12]: 0.965
- normalized growth [13]: 0.683 (active)
- normalized growth [14]: 0.987
- normalized growth [15]: 0.971
- normalized growth [16]: 0.946
- normalized growth [17]: 0.919
- normalized growth [18]: 0.964
- normalized growth [19]: 0.717 (active)
- normalized growth [20]: 0.915
- normalized growth [21]: 0.994
- normalized growth [22]: 0.975
- normalized growth [3]: 0.968
- normalized growth [6]: 1.01
- normalized growth [23]: 0.927
- normalized growth [24]: 0.965
- normalized growth [25]: 0.969
- normalized growth [7]: 0.971
- normalized growth [26]: 0.911
- normalized growth [27]: 0.894
